Screening results (PubChem)
The list is not random: actives were taken first. Their share in the collection is about 4.1%.
hgDAF12 agonist: H. glycines DAF-12 receptor agonists, primary screen, cell-based, luminescence, HEK293, GAL4 fusion, UAS-luciferase; actives 1.8% (n = 370,000); HEK293 GAL4-hgDAF12 UAS-luciferase reporter, agonist luminescence; normalized to butyrate control; activation, % at 6.8 µM; Nuclear hormone receptor DAF-12 (Heterodera glycines), GAL4 fusion;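 active = activation above a cutoff set at the mean of all screened compounds plus 3 SD, cut at about 10% in these data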
hcDAF-12 act: H. contortus DAF-12 nuclear receptor activators, primary screen, cell-based, luminescence, HEK293, lit1-tk-luc reporter. HEK293 hcDAF-12 lit1-tk-luc reporter; 0% DMSO, 100% Δ7-dafachronic acid. activation, % at 6.8 µM. actives 1.4% (n = 370,000);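 active = activation above the mean of all tested compounds plus 3 SD, cut at about 5.5% in these data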
DAX1 inh-1: DAX1 (NR0B1) inhibitors on StAR promoter, primary screen, cell-based, luminescence, SF-1 (NR5A1), full-length DAX-1 | inhibition, % at 6.8 µM | HEK293T StAR-luciferase reporter, SF-1/DAX-1 repression relief | actives 1.1% (n = 370,000) | AID 652010, 2013;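 active = inhibition above the mean over all tested compounds plus 3 SD, cut at about 3.6% in these data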;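 also: higher inhibition means more luminescence from relief of DAX-1 repression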
DAX1 inh-2: DAX1 (NR0B1) inhibitors, primary screen, cell-based, HEK293, Gal4-DAX1, luciferase luminescence; actives 0.99% (n = 340,000); inhibition, % at 6.75 µM; Nuclear receptor subfamily 0 group B member 1 (Homo sapiens), P51843; AID 504766, 2011; HEK293 Gal4-DAX1 luciferase reporter;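 active = inhibition above the mean over all tested compounds plus 3 SD, cut at about 4.2% in these data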;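 also: inhibition shows as a rise in luminescence from relieved DAX1 repression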
Target sequence (P51843 207-470 limits assumed): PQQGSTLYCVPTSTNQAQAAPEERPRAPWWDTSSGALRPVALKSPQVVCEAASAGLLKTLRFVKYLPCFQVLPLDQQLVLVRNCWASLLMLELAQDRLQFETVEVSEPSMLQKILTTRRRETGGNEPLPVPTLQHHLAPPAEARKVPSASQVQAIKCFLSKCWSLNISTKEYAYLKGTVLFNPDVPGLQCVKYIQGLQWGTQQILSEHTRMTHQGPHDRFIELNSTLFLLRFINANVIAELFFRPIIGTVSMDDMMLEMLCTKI
ssDAF-12 act: S. stercoralis DAF-12 nuclear receptor activators, primary screen, cell-based, luminescence, HEK293, GRIP1 co-expression, lit1-tk-luc. actives 1% (n = 370,000). activation, % at 6.8 µM. HEK293 ssDAF-12/GRIP1 lit1-tk-luc reporter; % of 3 µM dafachronic acid response. Nuclear hormone receptor DAF-12 (Strongyloides stercoralis). AID 652126, 2013;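 active = activation above the mean over all tested compounds plus 3 SD, cut at about 0.9% in these data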
Each line names hits and unclear results; the compound was inactive in the other large screens.

N#Cc1c(-c2ccccc2)nc(-c2ccccc2)[nH]c1=O	none
O=C(/C=C/c1ccc(Cl)c(Cl)c1)N1CCc2ccccc21	none
CCOC(=O)C1CCN(C(=O)C(C)(C)NC(=O)Nc2ccc(OC)c(Cl)c2)CC1	none (no result: DAX1 inh-1, DAX1 inh-2)
Cc1ccc(-n2nc(CC#N)c(C#N)c2N)cc1	none
CCOC(=O)N1CCN(C(=O)CSc2nnc(Cn3c(=O)sc4ccccc43)n2C)CC1	none
O=C1c2ccccc2NC2(CCCCC2)N1N=C1CCCCC1	hgDAF12 agonist 12
O=c1sc(Nc2ccccc2)nc2ccsc12	hcDAF-12 act 6.2
Cc1cccc(C)c1NC(=O)C(C1CC1)n1c(=O)c(-c2ccco2)nc2ccccc21 (centres undefined)	none (no result: DAX1 inh-2)
O=C(CSc1nc2ccc(Cl)cc2[nH]1)Nc1ccc2[nH]c(=O)[nH]c2c1	ssDAF-12 act 1.0
Cc1csc(NC(=O)c2ccccc2[N+](=O)[O-])n1	none
Cc1ccc(C(=O)Nc2ccc(N3CCCC3)cc2)cc1	hgDAF12 agonist 12.4
COc1ccc(C(=O)c2ccccc2)cc1	ssDAF-12 act 16
Cc1cccc(C)c1NC(=O)C(c1ccncc1)n1c(=O)c(-c2ccco2)nc2ccccc21 (centres undefined)	ssDAF-12 act 2.1 (no result: DAX1 inh-2)
COc1ccc(OCc2cccc(C(=O)O)c2)cc1	hcDAF-12 act 5.8
CC(=O)CC[C@H]1CC[C@]2(CCCN(C(=O)C(C)(C)C)C2)O1	ssDAF-12 act 2.2 (no result: DAX1 inh-2)
COc1ccc2c(c1)CCC1C2=NN(/C(C)=C\C(C)=O)C1c1ccc(F)cc1 (centres undefined)	hcDAF-12 act 6.0
O=C(NCc1ccc(C(=O)N2CCCN(Cc3ccccc3)CC2)cc1)c1cccc(Br)c1	none (no result: DAX1 inh-2)
CCOc1ccc(NC(=O)C(Cc2ccccc2)N2C(=O)c3cccc4cccc(c34)C2=O)cc1 (centres undefined)	hcDAF-12 act 6.0 (no result: DAX1 inh-2)
COC(=O)[C@]12C[C@H](CC(=O)NCCc3ccccc3OC)C(=O)N(Cc3ccccc3)C1=C[C@H](C(C)(C)C)O[C@@H]2C	none (no result: DAX1 inh-2)
Cc1scc(C(=O)N/N=C/c2ccco2)c1C	none
CNS(=O)(=O)c1cc(NC(=O)c2cccc3cccnc23)ccc1C	none
O=C(OCc1ccc(CSc2nnc(-c3cccc4ccccc34)o2)cc1)c1ccc(F)cc1	none (no result: DAX1 inh-1, DAX1 inh-2)
Cc1ccc(OC(=O)c2sc(Cl)nc2C)cc1C	DAX1 inh-2 4.3
Cc1c(C(C)(C(=O)O)c2c(C)n(C)c3ccccc23)c2ccccc2n1C	hcDAF-12 act 5.7 (no result: DAX1 inh-2)
Cc1cc(C)n2nc(S(=O)(=O)N(CC(C)C)CC(C)C)nc2n1	ssDAF-12 act 1.0
O=P(Cc1ccncc1)(c1ccccc1)c1ccccc1	DAX1 inh-2 5.9
Cc1ccc2c(CN3CCC(C)CC3)cc(=O)oc2c1C	none
CCOC(=O)N1CCN(C(=O)CCn2nc(-c3ccccc3)ccc2=O)CC1	DAX1 inh-2 4.8
COc1ccccc1NC(=O)c1sc2nc3n(c(=O)c2c1C)CCC3	none
Nc1nc2ncc(CNc3ccc(C(=O)N[C@@H](CCC(=O)O)C(=O)O)cc3)nc2c(=O)[nH]1	DAX1 inh-2 5.2
O=S(=O)(c1ccc(F)cc1)n1c(CN2CCOCC2)nc2ccccc21	none (no result: DAX1 inh-2)
Cc1ccc(C=NNC(=O)CSc2nc3sc4c(c3c(=O)n2-c2ccccc2)CCCC4)s1	none (no result: DAX1 inh-2)
CCN(C[C@H]1N[C@@](Cc2ccccc2)(C(=O)OC)[C@H]2C(=O)N(Cc3ccccc3)C(=O)[C@@H]12)C(=O)C1CCCCC1	DAX1 inh-1 4.2
CCCCN1C[C@@H]2CSCCS(=O)(=O)N2C1=O	none (no result: DAX1 inh-2)
CCCCc1ccc(Nc2ncccc2C#N)cc1	hcDAF-12 act 5.8
